# Over roughly 25,000 sequences, “ln(normalized median fluorescence intensity)” has its median near 9.7; the highest 2% begin near 11. Many of the other results were omitted from the sample, so the highest values are more common in it than they were.
# Test system: PfAP2-HC AP2 domain (GST-tagged)
# Assay: gcPBM binding intensity (ln(normalized median fluorescence intensity)); higher = stronger DNA binding
# Method in brief: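 Binding intensity is defined as the maximum Masliner-normalised natural-log median intensity across replicate spots for either probe orientation. It was measured on an Agilent 4 × 180k array of primer-extended double-stranded 36-bp intergenic genomic probes and negative controls, to which GST-tagged P. falciparum DNA-binding domains made in E. coli were applied for 1 h in 1× PBS with 1% milk, 0.2 mg/ml BSA, 0.5% salmon testes DNA and 0.03% Triton X-100. Detection was by Alexa488 anti-GST antibody and scanning at 488 nm.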
row,Sequence,gcPBM binding intensity (ln)
1,AAAATACAGAAACACACACACACACCCATATATATA [CACACA_site3559],10.7
2,AAAAAAGTTGTATTTGCACACATAAAAAAAAGATAT [CACACA_site3839],9.93
3,TATATAAAGAAACACACACACACCTTATAATTATTA [CACACA_site4062],11.2
4,AAGATTTGAAAAAATACACACAATAAAAAAATAAAA [CACACA_site3281],10.1
5,AAAACAAATAGACACGCACACAAAAAAAAAAAAAAA [CACACA_site801],10.3
6,CAAAATAAAAATAACACACACATTTATTTATATACA [CACACA_site6679],10.1
7,ATTATTTTGTTTATTACATGCAGGTGTATATTACAG [TGCATGCA_site723],9.59
8,ATAAAATACATATAAACACACATATAAACCGACATA [CACACA_site2477],10.1
9,AACGATTTACATCACTGTACTAATGATATACCTCAT [XGTACX_site7463],9.85
10,CACAAGAAAATTCACACACACACATATATATATATA [CACACA_site3880],10.9
11,TTTTAATTAGTACAAACACACATATACACCCAAAAA [CACACA_site5422],10
12,ATAAAAAAAGGACACACACACATATATTTATTTATA [CACACA_site7438],10.5
13,TTTTTCAGATCCTATATAGTATCATATAAATTCCAT [CACACA_negctrl_site56],9.39
14,AAAAAATACAGACACACACACACACGCATATAAATA [CACACA_site7644],10.8
15,CATATACACGAACACACACACATATATATATATATA [CACACA_site4437],10.5
16,CATATACGCAAACACACACACATATATATATATATA [CACACA_site501],11.6
17,TTCAAATATAAATACACACACATAGCTACAAAATAA [CACACA_site4172],11
18,TATTTTTTTCTTACTACACACATATATATGCTTTCC [CACACA_site4058],10
19,TATATTATTCATTAAGCACACATTATTTTTATAATA [CACACA_site6056],9.69
20,GTAAAAAAAGAGCACACACACAAAAACACCCACAAA [CACACA_site1292],10.9
21,ATTATGCACCAACACACACACACACCCCTAAAAAAT [CACACA_site2568],10.8
22,AGAGCATAATAAAACACACACATACATACCTATATA [CACACA_site6566],10.9
23,TTTTATAAAAACAAAAACAAAGGCACTTTCTAAAGA [XGTACX_negctrl_site130],9.58

row,Sequence,gcPBM binding intensity (ln)
1,AAAAAAAAAAGAAACACACACATATAGATTTATAAC [CACACA_site6927],10.9
2,AAAAAAAAAGATCACACACACATAAATATAAACAAA [CACACA_site5285],10.9
3,ATGTGTTTCTTCAATTGTACTAAAAGGTATATATTG [XGTACX_site4608],9.63
4,TATGTGAATATAATCACACACAATACGGAAACCCAC [CACACA_site2725],9.99
5,AATATAAATAAAAACACACACACACCGATATATATA [CACACA_site5283],10.8
6,TATCATATATTATATGCACACATGTTTTTCAAGAAT [CACACA_site1892],9.74
7,TATAAAAGGAAACACACACACATATATATATATATA [CACACA_site939],10.5
8,TACATATAAAAGTACACACACACACCCATATATATA [CACACA_site941],11
9,CAAAATTAATAAGTCACACACACATATATAATATAT [CACACA_site798],11
10,TATATATATATATATACACACATATATATATTTATA [CACACA_site627],10.2
11,ATATTACACATATATGCACACATTGTAGTTATTTAT [CACACA_site8843],9.99
12,CCCTTAATATAAAGCACACATATATATAATATATAT [CACACA_site4439],9.79
13,GTATCTCATTATTCGTGTACTAAACACATAAAAATA [XGTACX_site2262],9.58
14,GGTACATACAGACACACACACAAAAAAAAAAAAATA [CACACA_site6844],11.2
15,AATAATACAAAAGTTCAACAAAAAAAAAAAAAAAAT [CACACA_negctrl_site952],9.75
16,ATATTATATATATACACACACACATGCATGCACATA [CACACA_site7917],10.3
17,AAAAAAAACACGCGCACACACACACCCACCCACCGA [CACACA_site2206],11.5
18,AAACCGTGGGAGCACACACACACACCGACACATATA [CACACA_site4338],10.4
19,AATAGTAAAAGATATACACACACCAAAAAATAGAAT [CACACA_site2289],11.6
20,AACACCCATGGACACACACACATATATATATATATA [CACACA_site5809],10.4
21,ATGTCCTATATTAGTACACACATGAAAATATAAATA [CACACA_site7497],9.66
22,TACACCCACCCACATACACACACATACACATATATA [CACACA_site8503],10.8
23,ACGCACGAAATAAATACATGCATATTGTAAAAATTA [TGCATGCA_site310],9.48

row,Sequence,gcPBM binding intensity (ln)
1,TTTCCCTTGTTGTAAACATGCACAATATTTAGGTAT [TGCATGCA_site49],9.75
2,CACATATATACACATACACACACACCCATACACCCA [CACACA_site8505],11
3,TAAAGGCAAACAAACACACACACATATATACCTATA [CACACA_site7078],10.6
4,AAAATATATACACAAACATGCATATAATAAATAAAT [TGCATGCA_site711],9.99
5,AAAAAAAAAAAACACACACACACACCCATATATAAA [CACACA_site1170],11.1
6,ATAATCCTTGGACACACACACACACTAGTAAATAAA [CACACA_site4423],11.3
7,ATAAAACAAAAATATAAACACACATACATTGGTTTT [CACACA_site8809],10.1
8,AAAAAAAATATATATGCACACACAAAAAAACAAATT [CACACA_site8349],10.2
9,AATAATAATGCTTTAACTTTGTTGTTATTTAGAATA [CACACA_negctrl_site1144],9.44
10,CTAAAACAATAAATCACACATACATAGGATAATATA [CACACA_site4247],9.81
11,AGCCACTTAAAATACACACACACCAAAAAAAAAAAA [CACACA_site5497],10.2
12,TATACCTATAGACACACACACATATAGATTTATATA [CACACA_site7124],11.1
13,TTATGTAAAAAAAAAAAAAAAAAAAAAAAAAAAAAA [CACACA_negctrl_site984],9.05
14,TATTATTTGAGTAGTTGTACTCATTAATATATAAAA [XGTACX_site3468],9.35
15,AAAGTAAAAGAAAGCACACACACATGTATATATGTA [CACACA_site3857],10.2
16,ATCAAATAGAGACACACACACCTAAACATAAAAGAA [CACACA_site7321],10.6
17,TAAAAGGATACATATACACACATATATATATATATA [CACACA_site2791],9.85
18,GACATATTCCCCCCCACACACACACCCACATACATA [CACACA_site2302],11.1
19,AATATAGATACATATACACACACACCCATACATATA [CACACA_site9137],10.6
20,AAATATAAATATACTCGTACATATATATATATATAT [XGTACX_site6940],9.72
21,CAAAAAAAATAAAACACACACACAAAAAAATAAAAA [CACACA_site466],10.7
22,TAACCTAAAATAACTACACACACATAAAAAAAAAAA [CACACA_site8807],11.2
23,AATTCACATGTGAACTAAAAGAATATTATATATATA [CACACA_negctrl_site1632],9.55

row,Sequence,gcPBM binding intensity (ln)
1,CCCACTAAAAAACACACACACACACCCATATATATA [CACACA_site6140],11
2,AAAAATTTGGCATACACACACACACGCACACGCACA [CACACA_site6422],10.6
3,TTTTTAGAAAGACATGCATGTAATAAAAATAAATAA [TGCATGCA_site685],9.82
4,AAAAAGGAGAAACACACACACACACCCATATATATA [CACACA_site905],10.7
5,GCAAAATAAAGAAGCACACAAAAATGAAATATATAT [CACACA_site3651],9.96
6,TAAAAACCAAAGAAAAGTACAAATTTAAATGAGAAA [XGTACX_site7450],9.83
7,ATTAAAATATAAGTCACACATATATATATATATATA [CACACA_site6145],9.51
8,AAAAAAAATATAAGTGGTACTCACATAAAGACATAT [XGTACX_site3709],9.93
9,CCATAAAAAGGATACACACACACACCGACATATATA [CACACA_site4653],10.9
10,AAAAAAAAATTAAAAACACACATATATATATATATA [CACACA_site1580],9.73
11,AAAAAAAAAAAAAAAACACACACATATATATAATAT [CACACA_site9038],10.3
12,AAAACAGACAAACACACACACACATATATATATATA [CACACA_site3393],10.6
13,AAAAAAAAAAAAAACACACACACACGCATACACATA [CACACA_site7364],10.7
14,AACAGACAAAGACACACACACATACATACATACATA [CACACA_site6351],10.4
15,ATTATATATGTATGGTGTACTAAGAATATTTTTTTA [XGTACX_site1950],9.55
16,AAAAAAAACACGCGCACACACACACCCACAGACACA [CACACA_site5253],10.7
17,AAAAAAAAAAAAAAAAGTACTAATTGAATATTAAAC [XGTACX_site3383],9.44
18,AATACATGCTTATTTTAACACACAAATGGTAGTAAT [CACACA_site8154],9.83
19,AAGTAAAAAAATAGCACACACACAAAAACACCCACA [CACACA_site1291],10.8
20,TCAATAAAAAAAAACGCACACACAAATATATTCCAT [CACACA_site1223],11
